Reference: PubChem BioAssay (NCATS)
Values joined by “and” are separate entries in the source; they are usually repeats but may differ in a detail not shown here. Identical values can stand only once. Records with an inconclusive call do not appear. Active and inactive are the calls of the source. Calls come from the whole dose curve; as a rule, active = well fitted curve in the direction sought with a large enough effect; inconclusive = small, poorly fitted or top-dose-only effect, or another doubt; inactive = no such curve, though single readings can be large; an effect the other way counts as inactive or inconclusive.

Tests used:
[1] = target: Cytochrome P450 3A7 (Homo sapiens) (UniProt P24462); test: Cytochrome P450 family 3 subfamily A member 7 (CYP3A7) small molecule antagonists: luciferase biochemical qHTS assay (AID 1963596); note: % is set by controls: 0 for no effect and ±100 for the full control effect; nearly all actives have a fitted effect of over 40% in size
Sequence of Cytochrome P450 3A7 (Homo sapiens) (P24462 whole entry, looked up): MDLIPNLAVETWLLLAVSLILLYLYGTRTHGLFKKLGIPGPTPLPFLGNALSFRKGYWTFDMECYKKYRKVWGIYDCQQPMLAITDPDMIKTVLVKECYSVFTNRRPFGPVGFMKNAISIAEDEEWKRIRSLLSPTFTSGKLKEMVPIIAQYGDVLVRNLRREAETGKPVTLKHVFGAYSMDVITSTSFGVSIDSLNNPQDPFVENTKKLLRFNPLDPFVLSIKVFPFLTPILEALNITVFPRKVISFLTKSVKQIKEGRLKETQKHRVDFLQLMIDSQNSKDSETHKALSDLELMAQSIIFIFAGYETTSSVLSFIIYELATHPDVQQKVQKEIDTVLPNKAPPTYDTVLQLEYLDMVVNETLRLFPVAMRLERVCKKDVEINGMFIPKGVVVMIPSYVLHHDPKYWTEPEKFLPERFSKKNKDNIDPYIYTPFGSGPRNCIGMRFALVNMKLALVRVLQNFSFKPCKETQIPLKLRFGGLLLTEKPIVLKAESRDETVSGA
In short: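 Recombinant CYP3A7 P450-Glo luminescent assay: enzyme-proluciferin substrate mix preincubated with compound 10 min at room temperature, reaction started with NADPH regeneration system for 1 h. Luciferin detected by luminescence; ketoconazole as positive control.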

[2] = Viability qHTS for spleen associated tyrosine kinase inhibitor (SYKi) drug resistant MV4-11 cells (AID 1963824); note: nearly all actives have a fitted effect of over 35% in size; note: potency is the fitted concentration of half-maximal effect
In short: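 CellTiter-Glo luminescence, read 10 min after reagent addition, reports viability after a 72 hr compound exposure. Cells are an MV4-11 line made resistant to SYK inhibition, seeded at 500 per well onto compound-containing plates.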

[3] = Quantitative highthroughput screen to assess conditional lethalithy of NOMO1 cells grown in RPMI1640 with dialyzed fetal bovine serum (RPMI+ds) (AID 1963877); note: nearly all actives have a fitted effect of over 30% in size; note: potency is the fitted concentration of half-maximal effect;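 for Viability: series mostly up to about 46 µM; 100% = DMSO control wells and 0% = empty wells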
In short: (§1)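 Each medium arm—HPLM with 10% dialyzed FBS, or RPMI1640 with 5 mM glucose and 10% untreated or dialyzed FBS—was screened against an 11-point, 3-fold compound titration for 48 h at 37 °C, with CellTiter-Glo luminescence as endpoint.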

[4] = Quantitative highthroughput screen to assess conditional lethalithy of NOMO1 cells grown in Human Plasma-Like Medium with dialyzed fetal bovine serum (HPLM+ds) (AID 1963878); note: potency is the fitted concentration of half-maximal effect; nearly all actives have a fitted effect of over 35% in size
In short: as §1

[5] = Quantitative highthroughput screen to assess conditional lethalithy of P12 Ichikawa cells grown in Human Plasma-Like Medium with dialyzed fetal bovine serum (HPLM+ds) (AID 1963879); conditions: Potency: viability; note: nearly all actives have a fitted effect of over 35% in size; note: potency is the fitted concentration of half-maximal effect; for Viability: series mostly up to about 46 µM
In short: as §1

[6] = Quantitative highthroughput screen to assess conditional lethalithy of P12 Ichikawa cells grown in RPMI1640 with dialyzed fetal bovine serum (RPMI+ds) (AID 1963880); conditions: Potency: P12-Ichikawa viability; note: nearly all actives have a fitted effect of over 35% in size; note: potency is the fitted concentration of half-maximal effect;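 for Viability: 100% = DMSO wells and 0% = empty wells on each plate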
In short: as §1

[7] = Quantitative highthroughput screen to assess conditional lethalithy of P12 Ichikawa cells grown in RPMI1640 with untreated serum (RPMI+s) (AID 1963881); conditions: Potency: viability; note: nearly all actives have a fitted effect of over 35% in size; note: potency is the fitted concentration of half-maximal effect;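 for Viability: series mostly up to about 46 µM; 100% = DMSO wells and 0% = empty wells without cells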
In short: as §1

[8] = Quantitative highthroughput screen to assess conditional lethalithy of SEM cells grown in Human Plasma-Like Medium with dialyzed fetal bovine serum (HPLM+ds) (AID 1963882); note: nearly all actives have a fitted effect of over 35% in size; note: potency is the fitted concentration of half-maximal effect; for Viability: series mostly up to about 46 µM
In short: as §1

[9] = Quantitative highthroughput screen to assess conditional lethalithy of SEM cells grown in RPMI1640 with unreated serum (RPMI+s) (AID 1963883); note: nearly all actives have a fitted effect of over 35% in size; note: potency is the fitted concentration of half-maximal effect;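 for Viability: 100% = DMSO wells and 0% = empty wells without cells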
In short: as §1

[10] = Quantitative highthroughput screen to assess conditional lethalithy of SEM cells grown in RPMI1640 with dialyzed fetal bovine serum (RPMI+ds) (AID 1963884); note: nearly all actives have a fitted effect of over 35% in size; note: potency is the fitted concentration of half-maximal effect;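 for Viability: series mostly up to about 46 µM; 100% = DMSO control wells and 0% = empty wells without cells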
In short: as §1

[11] = Cellular viability qHTS for adrenocortical cancer (ACC) cell line SW-13 (AID 1963989); conditions: SW-13 ACC cells viability, CellTiter-Glo, 48 h; activity (max response): hits give low values; note: nearly all actives have a fitted effect of over 65% in size; note: potency is the fitted concentration of half-maximal effect;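 for activity (max response): cells grown in serum-free medium with ITS supplement; % is set by controls: 0 for no effect and ±100 for the full control effect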
In short: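 Compound titrations (up to 46 uM final, in DMSO) were applied to SW-13 cells for 48 h at 37C/5% CO2. Reading used CellTiter-Glo after 20 min at room temperature; fitted curves yielded IC50 and efficacy.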

[12] = Cellular viability qHTS for adrenocortical cancer (ACC) cell line NCI-H295R (AID 1963990); note: nearly all actives have a fitted effect of over 60% in size; note: potency is the fitted concentration of half-maximal effect;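 for activity change, negative = viability loss: 0% = DMSO only wells and -100% = full killing with cytotoxic reference compound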
In short: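 Readout: CellTiter-Glo luminescence, 20 min RT. Exposure: 48 h, 37C/5% CO2. Cells: NCI-H295R, ITS-DMEM serum-free. Range: up to 46 uM. Analysis: 4PL fit, IC50 plus efficacy.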

[13] = Quantitative highthroughput screen to assess conditional lethalithy of NOMO1 cells grown in RPMI1640 with untreated serum (RPMI+s) (AID 1963876); note: nearly all actives have a fitted effect of over 35% in size; note: potency is the fitted concentration of half-maximal effect;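 for Viability: 100% = DMSO wells and 0% = empty wells without cells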
In short: as §1

CN(C)C/C=C/C(=O)Nc1ccc(C(=O)Nc2cccc(Nc3ncc(Cl)c(-c4c[nH]c5ccccc45)n3)c2)cc1
active: Potency [2] 10.3 nM and 18.6 nM | Potency [3] 0.263 µM | Potency [4] 0.263 µM | Potency [5] 0.331 µM | Potency [6] 0.331 µM | Potency [7] 0.331 µM | Potency [8] 0.209 µM | Potency [9] 0.186 µM | Potency [10] 0.166 µM | Potency [11] 0.282 µM | Potency [12] 0.562 µM
inactive: Potency [1]

CCCCCCCC(=O)OCC(COC(=O)CCCCCCC)OC(=O)CCCCCCC
inactive: Potency [1] | Potency [2] | activity (max response) [11] 8.32%

Cc1oc(=O)oc1CN1CCN(c2cc3c(cc2F)c(=O)c(C(=O)O)c2n3C(C)S2)CC1 (centres undefined)
active: Potency [2] 18.6 µM
inactive: Potency [1] | Potency [13] | Potency [3] | Potency [5] | Potency [6] | Potency [7] | activity (max response) [11] 4.83% and 4.68% | Potency [12]

CCN(CC)C(=O)c1ccc(O)c(OC)c1
inactive: Potency [1] | Potency [2] | activity (max response) [11] 3.37%

NC[C@H]1O[C@H](O[C@H]2[C@H](O[C@@H]3O[C@H](CO)[C@@H](O)[C@H]3O)C(O)[C@H](N)C[C@@H]2N)[C@H](N)[C@@H](O)[C@@H]1O (some centres undefined)
inactive: activity change, negative = inhibition [1] 16.1% [at 11.5 µM] | viability, % of control [2] 95.3% [at 9.25 µM] | activity (max response) [11] 8.3% | activity change, negative = viability loss [12] 0.419% [at 9.17 µM]

CC(=O)Oc1cccc(C)c1
inactive: Potency [1] | Potency [2] | activity (max response) [11] 17.7% | Potency [12]

O=c1c(O)c(-c2ccc(O)cc2O)oc2cc(O)cc(O)c12
inactive: Potency [1] | Potency [2] | Potency [13] | Potency [3] | activity (max response) [11] 14.7% | Potency [12]

Cc1ccnc(NS(=O)(=O)c2ccc(N)cc2)n1
inactive: Potency [1] | Potency [2] | activity (max response) [11] 8.12%

COc1ccccc1OC(=O)Oc1ccccc1OC
inactive: Potency [1] | activity (max response) [11] 1.52%
active: Potency [2] 5.96 µM

CCCCCC(C)N (centres undefined)
inactive: Potency [1] | Potency [2] | activity (max response) [11] 17.9%

C[C@@H](N)C(=O)O
inactive: Potency [1] | Potency [2] | activity (max response) [11] 1.67% | Potency [12]

CCNC(=O)Nc1ccc2ncc(Nc3ccc(C)cc3)nc2n1
inactive: Potency [1] | Potency [2] | Potency [6] | Potency [7]

COc1ccc2c(c1)CCCC2=O
inactive: Potency [1] | Potency [2] | activity (max response) [11] 14.4% | Potency [12]

O=C(CCCl)NCc1ccccc1
inactive: Potency [1] | Potency [2] | activity (max response) [11] 9.65% | Potency [12]

CCOCCn1c(C2CCN(CCc3ccc(C(C)(C)C(=O)O)cc3)CC2)nc2ccccc21
inactive: Potency [1] | Potency [2] | activity (max response) [11] 2.01%

CC(=O)OCC(=O)[C@@]12N=C(C)O[C@@H]1C[C@H]1[C@@H]3CCC4=CC(=O)C=C[C@]4(C)[C@H]3[C@@H](O)C[C@@]12C
inactive: Potency [1] | Potency [2] | activity (max response) [11] 11.7% and 0.528%

CNC(=O)c1c(I)c(NC(=O)CCCCC(=O)Nc2c(I)c(C(=O)O)c(I)c(C(=O)NC)c2I)c(I)c(C(=O)O)c1I
inactive: Potency [1] | Potency [2] | activity (max response) [11] -7.54%

Cc1nc2n(c(=O)c1CCN1CCC(c3noc4cc(F)ccc34)CC1)CCCC2
inactive: Potency [1] | Potency [2] | Potency [13] | Potency [3] | Potency [5] | Potency [6] | Potency [7] | Potency [8] | Potency [9] | Potency [10] | Potency [12]

CCCCNC(=O)NS(=O)(=O)c1ccc(N)cc1
inactive: Potency [1] | activity (max response) [11] 0.545%
active: Potency [2] 2.11 µM

Cc1cc(-n2nc3ccc(Cl)cc3n2)c(O)c(C(C)(C)C)c1
inactive: Potency [1] | Potency [2] | activity (max response) [11] 9.75% | Potency [12]

C[N+]1(C)CCC(=C(c2ccccc2)c2ccccc2)CC1
inactive: Potency [1] | Potency [2] | activity (max response) [11] -4.49% | Potency [12]

O=C(O)c1ccccc1Nc1cc(Cl)ccc1C(=O)O
inactive: Potency [1] | Potency [2] | activity (max response) [11] -18.2%

COc1ccccc1OCC(O)COC(N)=O (centres undefined)
inactive: Potency [1] | Potency [2] | Potency [13] | Potency [3] | Potency [6] | Potency [7] | Potency [8] | Potency [10] | activity (max response) [11] -1.45% | Potency [12]

O=C(O)CNC(=O)c1ccccc1
inactive: Potency [1] | Potency [2] | activity (max response) [11] 6.31%

N=C(N)c1ccc2cc(OC(=O)c3ccc(N=C(N)N)cc3)ccc2c1
active: Potency [2] 18.6 µM
inactive: Potency [1] | Potency [5] | Potency [9] | Potency [10] | activity (max response) [11] -32.1%

CCc1nc(-c2cccc(C)c2)c(-c2ccnc(NC(=O)c3ccccc3)c2)s1
active: Potency [2] 20.6 µM | Potency [11] 25.1 µM | Potency [12] 28.2 µM
inactive: Potency [1] | Potency [13] | Potency [3] | Potency [8]

O=c1[nH]c(=O)n([C@H]2C[C@H](O)[C@@H](CO)O2)cc1Br
inactive: Potency [1] | activity (max response) [11] -6.63% | Potency [12]
active: Potency [2] 8.41 µM

C#CCC(Cc1cnc2nc(N)nc(N)c2n1)c1ccc(C(=O)N[C@@H](CCC(=O)O)C(=O)O)cc1 (some centres undefined)
active: Potency [2] 0.0021 µM | Potency [13] 0.187 µM | Potency [5] 0.0372 µM | Potency [9] 0.059 µM | Potency [11] 0.0355 µM | Potency [12] 0.0158 µM
inactive: Potency [1]

COc1cc2c(Oc3ccc4[nH]c(C)cc4c3F)ncnc2cc1OCCCN1CCCC1
inactive: Potency [1]
active: Potency [2] 5.8 µM and 2.63 µM | Potency [8] 9.35 µM | Potency [9] 4.18 µM | Potency [10] 5.26 µM | Potency [11] 25.1 µM | Potency [12] 22.4 µM
